Consider 17 molecules from ChEMBL document CHEMBL1961873, “Compounds: GSK PKIS; Assays: Nanosyn kinase panel” (2012).

For assay [1], the system named is Epidermal growth factor receptor (Homo sapiens), P00533 [T790M]. The note with it: at 1 µM.
The subject of assay [2] is Epidermal growth factor receptor (Homo sapiens), P00533 [L858R,T790M]. The note with it: at 0.1 µM.
For assay [3] the test system is unchanged. The note with it: at 1 µM.
The target in assay [4] is Ephrin type-A receptor 2 (Homo sapiens) (UniProt P29317). To be noted: at 0.1 µM.
Ephrin type-A receptor 2 (Homo sapiens), sequence (P29317 whole entry): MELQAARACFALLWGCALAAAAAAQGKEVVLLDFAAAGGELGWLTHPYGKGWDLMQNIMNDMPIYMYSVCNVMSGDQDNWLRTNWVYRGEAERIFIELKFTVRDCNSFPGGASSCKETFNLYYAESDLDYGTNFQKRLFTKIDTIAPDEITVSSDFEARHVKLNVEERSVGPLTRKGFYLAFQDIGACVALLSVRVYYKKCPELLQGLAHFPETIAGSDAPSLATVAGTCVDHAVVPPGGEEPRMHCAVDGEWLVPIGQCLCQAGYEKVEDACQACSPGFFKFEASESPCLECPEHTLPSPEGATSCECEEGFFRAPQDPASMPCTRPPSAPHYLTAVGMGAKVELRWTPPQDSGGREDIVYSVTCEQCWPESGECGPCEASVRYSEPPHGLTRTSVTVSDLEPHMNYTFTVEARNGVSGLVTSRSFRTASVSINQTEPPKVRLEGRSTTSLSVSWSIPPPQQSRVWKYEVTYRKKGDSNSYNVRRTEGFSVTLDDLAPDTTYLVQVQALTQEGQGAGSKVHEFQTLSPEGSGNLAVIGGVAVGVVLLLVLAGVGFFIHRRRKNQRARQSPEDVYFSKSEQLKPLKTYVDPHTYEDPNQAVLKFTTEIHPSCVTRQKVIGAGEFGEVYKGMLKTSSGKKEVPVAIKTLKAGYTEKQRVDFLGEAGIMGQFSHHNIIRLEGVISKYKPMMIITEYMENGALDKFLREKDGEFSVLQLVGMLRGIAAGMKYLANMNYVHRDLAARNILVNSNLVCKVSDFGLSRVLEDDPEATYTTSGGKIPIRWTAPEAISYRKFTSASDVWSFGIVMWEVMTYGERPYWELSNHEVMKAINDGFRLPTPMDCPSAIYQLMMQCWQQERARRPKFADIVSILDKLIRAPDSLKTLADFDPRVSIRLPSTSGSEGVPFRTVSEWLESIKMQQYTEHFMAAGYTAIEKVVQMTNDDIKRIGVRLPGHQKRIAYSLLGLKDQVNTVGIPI
Assay [5] has the same target. To be noted: at 1 µM.
The target of assay [6] is T1, Ephrin type-A receptor 3 (Homo sapiens) (UniProt P29320).
T1 sequence (whole entry): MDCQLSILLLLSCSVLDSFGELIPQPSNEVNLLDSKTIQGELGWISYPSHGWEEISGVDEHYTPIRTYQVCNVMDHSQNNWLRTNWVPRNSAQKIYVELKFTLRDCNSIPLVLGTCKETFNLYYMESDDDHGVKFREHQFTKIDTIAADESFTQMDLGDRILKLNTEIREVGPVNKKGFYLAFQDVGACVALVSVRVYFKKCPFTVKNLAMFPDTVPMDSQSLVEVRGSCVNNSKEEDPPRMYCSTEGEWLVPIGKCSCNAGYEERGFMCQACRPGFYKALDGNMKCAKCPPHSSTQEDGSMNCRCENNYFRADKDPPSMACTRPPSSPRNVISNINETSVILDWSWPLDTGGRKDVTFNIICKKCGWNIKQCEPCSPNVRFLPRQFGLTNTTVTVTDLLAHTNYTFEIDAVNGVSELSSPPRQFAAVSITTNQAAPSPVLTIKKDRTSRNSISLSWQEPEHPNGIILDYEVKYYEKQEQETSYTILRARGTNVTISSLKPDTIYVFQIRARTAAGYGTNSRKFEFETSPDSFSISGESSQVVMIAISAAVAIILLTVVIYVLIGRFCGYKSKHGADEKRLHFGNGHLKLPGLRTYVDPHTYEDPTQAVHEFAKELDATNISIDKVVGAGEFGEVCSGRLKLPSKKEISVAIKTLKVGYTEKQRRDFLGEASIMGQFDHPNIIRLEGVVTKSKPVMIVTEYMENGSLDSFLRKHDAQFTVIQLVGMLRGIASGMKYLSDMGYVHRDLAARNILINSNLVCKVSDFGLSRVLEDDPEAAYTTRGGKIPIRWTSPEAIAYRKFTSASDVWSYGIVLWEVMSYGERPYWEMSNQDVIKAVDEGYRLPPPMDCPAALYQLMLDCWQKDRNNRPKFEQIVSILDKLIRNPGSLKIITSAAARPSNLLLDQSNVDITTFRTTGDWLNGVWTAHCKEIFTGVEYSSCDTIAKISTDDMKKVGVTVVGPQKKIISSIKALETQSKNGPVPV
The note with it: at 0.1 µM.

Assay [7] concerns the target T1, Ephrin type-A receptor 3 (Homo sapiens). The note with it: at 1 µM.
The target in assay [8] is Ephrin type-A receptor 4 (Homo sapiens) (UniProt P54764). The note with it: at 0.1 µM.
Ephrin type-A receptor 4 (Homo sapiens), sequence (P54764 whole entry): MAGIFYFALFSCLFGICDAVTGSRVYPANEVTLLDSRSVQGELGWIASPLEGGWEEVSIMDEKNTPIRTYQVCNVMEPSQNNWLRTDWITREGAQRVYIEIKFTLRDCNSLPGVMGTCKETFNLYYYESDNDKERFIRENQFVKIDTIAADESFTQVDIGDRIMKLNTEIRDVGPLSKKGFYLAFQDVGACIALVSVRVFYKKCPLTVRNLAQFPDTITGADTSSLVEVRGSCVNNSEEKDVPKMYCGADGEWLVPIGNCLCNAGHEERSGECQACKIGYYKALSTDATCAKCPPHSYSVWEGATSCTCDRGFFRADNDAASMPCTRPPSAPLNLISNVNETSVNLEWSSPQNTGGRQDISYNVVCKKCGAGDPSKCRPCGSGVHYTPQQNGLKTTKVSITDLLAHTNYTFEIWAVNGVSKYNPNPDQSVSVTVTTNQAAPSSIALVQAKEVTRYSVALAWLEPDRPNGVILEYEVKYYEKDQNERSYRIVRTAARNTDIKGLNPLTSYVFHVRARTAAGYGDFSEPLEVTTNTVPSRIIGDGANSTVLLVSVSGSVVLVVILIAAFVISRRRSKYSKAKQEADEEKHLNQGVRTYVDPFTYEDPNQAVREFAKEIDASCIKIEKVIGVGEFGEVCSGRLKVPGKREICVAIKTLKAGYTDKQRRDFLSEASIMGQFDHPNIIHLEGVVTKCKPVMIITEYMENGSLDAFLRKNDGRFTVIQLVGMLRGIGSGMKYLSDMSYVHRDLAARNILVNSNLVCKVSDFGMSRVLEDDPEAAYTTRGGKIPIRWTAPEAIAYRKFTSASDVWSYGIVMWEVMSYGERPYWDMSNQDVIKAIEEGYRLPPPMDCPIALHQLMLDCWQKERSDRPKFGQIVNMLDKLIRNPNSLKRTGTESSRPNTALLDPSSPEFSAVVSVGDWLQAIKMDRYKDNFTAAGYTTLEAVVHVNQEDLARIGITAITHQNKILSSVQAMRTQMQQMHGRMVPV
Assay [9] shares this target. The note with it: at 1 µM.
The target in assay [10] is T2, Ephrin type-B receptor 2 (Homo sapiens) (UniProt P29323).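 Also: reported as mean inhibition of EPHB2, from the GSK PKIS dataset.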
T2 sequence (whole entry): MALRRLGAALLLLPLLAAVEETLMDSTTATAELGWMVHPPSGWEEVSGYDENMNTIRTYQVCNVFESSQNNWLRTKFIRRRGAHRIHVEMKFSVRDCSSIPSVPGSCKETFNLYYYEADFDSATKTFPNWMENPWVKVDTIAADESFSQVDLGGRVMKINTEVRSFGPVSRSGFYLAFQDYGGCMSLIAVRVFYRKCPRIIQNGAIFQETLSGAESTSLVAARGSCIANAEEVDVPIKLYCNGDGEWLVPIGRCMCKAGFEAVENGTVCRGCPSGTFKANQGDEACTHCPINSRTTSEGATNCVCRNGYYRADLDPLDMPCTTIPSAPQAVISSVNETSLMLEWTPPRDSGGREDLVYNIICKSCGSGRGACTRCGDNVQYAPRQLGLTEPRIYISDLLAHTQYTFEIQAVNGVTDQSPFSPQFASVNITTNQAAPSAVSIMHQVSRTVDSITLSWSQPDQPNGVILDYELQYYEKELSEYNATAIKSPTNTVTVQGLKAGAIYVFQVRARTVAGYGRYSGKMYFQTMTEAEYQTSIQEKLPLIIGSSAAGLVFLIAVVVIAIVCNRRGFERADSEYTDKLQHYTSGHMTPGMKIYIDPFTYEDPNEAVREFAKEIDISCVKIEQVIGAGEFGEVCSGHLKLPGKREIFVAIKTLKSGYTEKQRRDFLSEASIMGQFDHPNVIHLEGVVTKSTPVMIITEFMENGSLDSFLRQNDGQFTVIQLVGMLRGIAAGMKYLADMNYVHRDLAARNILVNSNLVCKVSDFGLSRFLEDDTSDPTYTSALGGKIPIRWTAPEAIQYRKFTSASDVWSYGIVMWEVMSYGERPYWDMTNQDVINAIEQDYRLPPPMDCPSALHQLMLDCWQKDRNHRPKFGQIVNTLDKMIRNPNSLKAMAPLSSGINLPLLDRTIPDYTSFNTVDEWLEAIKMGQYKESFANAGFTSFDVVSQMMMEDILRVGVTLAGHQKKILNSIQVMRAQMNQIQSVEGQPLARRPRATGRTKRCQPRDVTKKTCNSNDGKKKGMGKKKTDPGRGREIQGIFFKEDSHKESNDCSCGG
To be noted: at 0.1 µM.

Epidermal growth factor receptor (Homo sapiens), P00533 [L858R,T790M], sequence (P00533 whole entry T790M/L858R, looked up): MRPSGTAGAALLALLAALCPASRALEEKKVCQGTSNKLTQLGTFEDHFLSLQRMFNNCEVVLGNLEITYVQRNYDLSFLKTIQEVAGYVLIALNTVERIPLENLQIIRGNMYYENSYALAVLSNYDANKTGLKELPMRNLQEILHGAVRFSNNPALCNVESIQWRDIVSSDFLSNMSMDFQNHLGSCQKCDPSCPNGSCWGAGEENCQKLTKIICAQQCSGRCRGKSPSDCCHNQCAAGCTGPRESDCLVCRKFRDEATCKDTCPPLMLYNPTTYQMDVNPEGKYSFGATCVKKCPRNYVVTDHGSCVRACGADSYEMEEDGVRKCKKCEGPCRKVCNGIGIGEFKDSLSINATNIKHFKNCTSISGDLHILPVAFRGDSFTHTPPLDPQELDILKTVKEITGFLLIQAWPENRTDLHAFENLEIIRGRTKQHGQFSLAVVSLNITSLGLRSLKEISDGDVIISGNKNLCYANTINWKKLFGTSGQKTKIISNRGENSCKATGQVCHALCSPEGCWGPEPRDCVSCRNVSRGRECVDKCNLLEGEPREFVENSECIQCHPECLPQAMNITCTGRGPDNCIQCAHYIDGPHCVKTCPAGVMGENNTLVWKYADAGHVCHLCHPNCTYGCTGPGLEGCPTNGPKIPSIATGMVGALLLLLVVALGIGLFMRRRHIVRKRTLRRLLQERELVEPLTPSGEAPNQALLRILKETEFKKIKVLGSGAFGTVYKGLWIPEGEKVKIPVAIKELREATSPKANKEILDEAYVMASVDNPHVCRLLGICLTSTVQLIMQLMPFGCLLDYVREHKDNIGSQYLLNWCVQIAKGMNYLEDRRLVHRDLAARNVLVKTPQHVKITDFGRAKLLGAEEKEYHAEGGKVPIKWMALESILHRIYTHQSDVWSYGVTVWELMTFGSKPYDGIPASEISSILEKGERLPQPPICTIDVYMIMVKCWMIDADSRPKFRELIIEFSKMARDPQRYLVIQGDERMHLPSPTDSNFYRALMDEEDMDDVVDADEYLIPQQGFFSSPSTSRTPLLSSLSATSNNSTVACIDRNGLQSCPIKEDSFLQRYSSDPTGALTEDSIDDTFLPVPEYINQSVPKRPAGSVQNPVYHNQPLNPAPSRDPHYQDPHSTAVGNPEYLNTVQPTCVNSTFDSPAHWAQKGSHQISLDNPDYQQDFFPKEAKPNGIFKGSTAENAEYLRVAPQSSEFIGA
Epidermal growth factor receptor (Homo sapiens), P00533 [T790M], sequence (P00533 whole entry T790M): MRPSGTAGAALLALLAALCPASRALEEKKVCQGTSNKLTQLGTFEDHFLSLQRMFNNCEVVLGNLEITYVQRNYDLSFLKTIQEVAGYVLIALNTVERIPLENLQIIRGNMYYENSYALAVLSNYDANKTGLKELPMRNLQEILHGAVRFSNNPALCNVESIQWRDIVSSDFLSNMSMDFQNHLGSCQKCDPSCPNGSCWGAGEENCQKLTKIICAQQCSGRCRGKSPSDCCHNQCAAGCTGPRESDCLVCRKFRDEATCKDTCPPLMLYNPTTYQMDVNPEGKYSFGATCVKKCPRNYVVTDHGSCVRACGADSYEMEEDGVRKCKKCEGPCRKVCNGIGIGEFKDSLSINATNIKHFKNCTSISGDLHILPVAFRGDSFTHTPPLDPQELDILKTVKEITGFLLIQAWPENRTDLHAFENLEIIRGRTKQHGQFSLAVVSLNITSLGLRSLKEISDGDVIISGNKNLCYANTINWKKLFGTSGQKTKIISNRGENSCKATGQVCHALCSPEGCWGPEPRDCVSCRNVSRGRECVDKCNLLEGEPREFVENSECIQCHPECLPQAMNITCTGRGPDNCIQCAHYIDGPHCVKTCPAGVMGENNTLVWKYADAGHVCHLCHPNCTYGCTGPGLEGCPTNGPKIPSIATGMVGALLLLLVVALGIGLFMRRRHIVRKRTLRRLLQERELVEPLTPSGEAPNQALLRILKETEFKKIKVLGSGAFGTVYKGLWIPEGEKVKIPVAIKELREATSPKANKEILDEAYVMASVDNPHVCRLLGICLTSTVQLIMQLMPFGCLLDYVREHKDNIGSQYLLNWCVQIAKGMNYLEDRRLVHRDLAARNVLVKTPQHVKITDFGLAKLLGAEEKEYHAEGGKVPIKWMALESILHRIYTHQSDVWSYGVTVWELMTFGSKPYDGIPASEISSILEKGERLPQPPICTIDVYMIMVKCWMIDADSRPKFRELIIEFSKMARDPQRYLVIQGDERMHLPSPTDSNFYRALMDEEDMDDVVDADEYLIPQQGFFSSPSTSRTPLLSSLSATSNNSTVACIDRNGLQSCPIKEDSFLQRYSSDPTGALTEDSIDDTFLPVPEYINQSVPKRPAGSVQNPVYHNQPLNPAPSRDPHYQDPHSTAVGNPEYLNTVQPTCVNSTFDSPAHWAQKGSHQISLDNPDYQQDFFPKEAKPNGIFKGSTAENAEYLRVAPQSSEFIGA

The term inhibition denotes the change of the read-out against control, counted positive when it falls. Regarding `CCn1c(-c2nonc2N)nc2c(C#CC(C)(C)O)nc(OCCNC)cc21`, the inhibition in [1] was 1.6%; in assay [2], -1.42%; in assay [3] it was 0.02%; in assay [4] it was 0.18%; in assay [5], -0.52%; in assay [6] it was 1.69%. The inhibition was 3.22% in assay [7], 4% in assay [8], 8.24% in [9] and 8.92% in assay [10].
In the case of `c1ccc(Cc2nc3ccc(Nc4ncnc5ccccc45)cc3[nH]2)cc1`, the inhibition was 2.67% in assay [1]; 1.06% in assay [2]; -0.39% in assay [3]; 1.21% in [4]; 0.81% in assay [5]; 4.49% in assay [6]. The inhibition in assay [7] was 4.41%; in assay [8], 9.01%; in assay [9] it was 11.7%; in assay [10] it was 8.45%.
For `COc1ccc2ncnc(Nc3ccc(OCc4ccccc4)cc3)c2c1`, the inhibition in assay [1] turned out to be 5.68%; in [2], 2.24%; in [3], 4.15%; in assay [4] it was 1.06%; in [5] it was 0.85%; in assay [6] it was 2.45%. For the same molecule, the inhibition was determined as 3.28% in [7], 5.9% in [8], 5.92% in [9] and 3.16% in [10].
As to `Cc1cc(Cl)cc2c1NC(=O)C2=NNc1ccc(S(N)(=O)=O)cc1`, the inhibition is 3.73% in assay [1]; -0.55% in [2]; 2.83% in [3]; 1.34% in assay [4]; 1.02% in assay [5]; 3.32% in [6]. Besides, the inhibition in assay [7] came to 2.87%; in [8] it was 6.66%; in [9] it was 7.34%; in assay [10], 4.48%.
Regarding `Cc1ccc2c(-c3ccnc(Nc4ccc5c(c4)OCCO5)n3)c(-c3ccc(C(F)(F)F)cc3)nn2n1`, the inhibition is 1.14% in [1]; 2.01% in [2]; 2.06% in assay [3]; 2.03% in assay [4]; 0.72% in assay [5]; 1.81% in [6]. In addition, the inhibition in [7] was 0%; in assay [8], 1.21%; in assay [9], 3.57%; in [10] it was -7.93%.
Consider `CCCN1CCCC(c2ccc(Nc3nc(Nc4cc(F)ccc4C(N)=O)c4cc[nH]c4n3)c(OC)c2)C1` (stereo not given), for which the inhibition is 79.3% in assay [1]; 55.5% in [2]; 85.6% in assay [3]; -1.17% in assay [4]; -1.1% in assay [5]; 3.86% in assay [6]. In addition, the inhibition in assay [7] was determined as 4.27%; in assay [8] it was 8.97%; in assay [9] it was 4.53%; in assay [10], 8.14%.
On to `NS(=O)(=O)c1ccc(Nc2cc(-c3cccc(O)c3)n[nH]2)cc1`, for which the inhibition in assay [1] was 3.02%; in [2], 4.99%; in assay [3], 3.61%; in assay [4], 1.13%; in assay [5] it was 0.64%; in assay [6], 6.18%. For the same molecule, the inhibition in assay [7] amounted to 6.36%; in assay [8], 10.1%; in assay [9], 7.86%; in assay [10] it was 6.18%.
Regarding `COC(=O)c1ccc2c(c1)C(=Cc1cc(Br)c(O)c(Br)c1)C(=O)N2`, the inhibition in assay [1] was 0.92%; in assay [2], -1.65%; in [3], 2.81%; in assay [4] it was 1.71%; in [5] it was 0.89%; in assay [6], 0.28%. In addition, the inhibition in assay [7] is 4.62%; in assay [8], 6.35%; in [9], 12.2%; in [10] it was 6.3%.
As to `CCS(=O)(=O)c1ccc(OC)c(Nc2ncc(-c3cccc(OC)c3)o2)c1`, the inhibition in assay [1] is -0.32%; in assay [2] it was -0.04%; in assay [3] it was 0.18%; in [4] it was 3.67%; in assay [5], 3.85%; in [6], 5.57%. Further, the inhibition turned out to be 8.5% in assay [7], 6.27% in assay [8], 12% in assay [9] and 9.46% in assay [10].
Turning to `CC(C)c1ccc2c(c1)NC(=O)/C2=N/Nc1ccc(S(N)(=O)=O)cc1`, the inhibition in assay [1] is -1.35%; in assay [2], -0.97%; in [3] it was -2.16%; in assay [4], -2%; in assay [5], -1.68%; in assay [6], -0.36%. Further, the inhibition in [7] turned out to be 1.64%; in [8], 3.01%; in [9], 5.06%; in assay [10], 0.18%.
For `OCc1ccc(-c2nc(-c3ccccn3)c(-c3ccc4c(c3)OCO4)[nH]2)cc1`, the inhibition came out at 0.84% in [1]; 3.54% in assay [2]; 0.26% in assay [3]; 2.78% in assay [4]; 2.31% in assay [5]; 6.06% in assay [6]. In addition, the inhibition in [7] was 6.97%; in assay [8], 9.84%; in assay [9], 7.48%; in [10], 12.2%.
Consider `COc1cc(/C=N/Nc2ncnc3c2cnn3C(C)C)ccc1O`, for which the inhibition is 0.47% in assay [1]; -0.23% in assay [2]; 2.31% in assay [3]; 1.56% in assay [4]; 21.1% in assay [5]; 3.55% in assay [6]. For the same molecule, the inhibition in [7] stood at 7.89%; in assay [8] it was 7.43%; in [9] it was 32.9%; in [10], 5.57%.
`NS(=O)(=O)c1cccc(-c2cc3ccncc3cc2OCc2ccccc2)c1`: the inhibition is 1.71% in assay [1]; 1.48% in [2]; 0.67% in assay [3]; 1.97% in assay [4]; 1.53% in assay [5]; 2.7% in assay [6]. Besides, the inhibition in [7] was found to be 3.87%; in [8] it was 8.09%; in [9], 5.03%; in assay [10] it was 4.23%.
For `CN1CCN(C(=O)c2ccc(NC(=O)Nc3ccc(N(C)c4ccnc(Nc5ccc(CS(C)(=O)=O)cc5)n4)cc3)cc2)CC1`, the inhibition is 1.47% in assay [1]; -1.16% in [2]; 2.86% in assay [3]; 0.47% in [4]; 5.09% in [5]; 0.72% in [6]. Further, the inhibition in assay [7] was 4.49%; in assay [8], 5.53%; in assay [9], 22.9%; in assay [10] it was 8.44%.
Turning to `CCn1c(-c2nonc2N)nc2ccc(F)cc21`, the inhibition was 6.26% in assay [1]; 3.36% in assay [2]; 6.82% in [3]; 0.18% in assay [4]; 0.43% in assay [5]; 4.17% in [6]. For the same molecule, the inhibition in [7] stood at 4.99%; in assay [8] it was 11.3%; in [9], 15%; in [10], 7.78%.
Regarding `COc1cc2ncn(-c3cc(OCc4ccccc4S(C)(=O)=O)c(C#N)s3)c2cc1OC`, the inhibition in assay [1] is 8.63%; in [2], 16.9%; in assay [3], 62.5%; in assay [4], 9.06%; in assay [5] it was 34.4%; in [6], 8.09%. Besides, the inhibition in assay [7] was 13.6%; in assay [8], 15.2%; in [9], 57.3%; in assay [10], 14%.
For the molecule `Nc1nccc(-c2c(-c3ccc(F)cc3)ncn2CCCN2CCOCC2)n1`, the inhibition is 3.66% in assay [1]; 3.71% in [2]; 0.56% in assay [3]; -0.08% in [4]; 0.96% in [5]; 0.74% in assay [6]. Also, the inhibition in assay [7] amounted to 3.02%; in assay [8], 7.96%; in assay [9] it was 9.12%; in assay [10] it was 4.96%.
